# Source: PubChem BioAssay AID493215 (National Center for Advancing Translational Sciences (NCATS), 2011)
# Results filed as inconclusive are left out. Entries that show only a call come without a potency. Calls of active or inactive are those of the source. Calls follow the shape of the dose curve; as a rule, active = well fitted inhibition curve with a large enough effect; inconclusive = small, poorly fitted or top-dose-only effect; inactive = flat fitted curve, though single readings scatter.
# Target: Cruzipain (Trypanosoma cruzi) (UniProt P25779)
# Sequence (P25779 123-467 limits assumed): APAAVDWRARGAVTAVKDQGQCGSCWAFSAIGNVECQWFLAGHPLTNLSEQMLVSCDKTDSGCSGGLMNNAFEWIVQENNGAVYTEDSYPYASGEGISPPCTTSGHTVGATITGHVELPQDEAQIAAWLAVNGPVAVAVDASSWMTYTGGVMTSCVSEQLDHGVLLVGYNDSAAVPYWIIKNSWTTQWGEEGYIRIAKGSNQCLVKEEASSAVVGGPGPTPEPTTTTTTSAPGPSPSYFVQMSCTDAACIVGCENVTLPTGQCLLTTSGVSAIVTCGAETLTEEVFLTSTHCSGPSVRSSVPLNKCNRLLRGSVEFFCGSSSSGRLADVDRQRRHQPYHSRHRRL
# Assay: Inhibitors of Cruzain: Benzimidazole Series - Round 1
# Conditions: purified cruzain, Z-FR-AMC fluorogenic cleavage; series mostly up to 57.1 µM
# Protocol: Cruzain is a cysteine protease from the tropical parasite Trypanosoma cruzi. This assay protocol is for an initial exploratory first round of benzimidazole-based inhibitors. Cruzain was assayed by the use of fluorogenic coumarin-based substrate Z-FR-AMC: proteolytic cleavage releases AMC, whose fluorescence is measured at 360 nm excitation and 450 nm emission. Purified cruzain was supplied by the labs of Prof. James McKerrow and Brian Shoichet, UC San Francisco. This assay had 0.01% Triton X-100 concentration.
# See following references for additional details:
# Assay Provider: Shoichet, Brian; University of California, San Fancisco
# Screening Center PI: Austin, C.P.
# Screening Center: NIH Chemical Genomics Center [NCGC]
# Buffer: 100 mM Sodium Acetate, pH 5.5, 5 mM DTT, Triton X-100 concentration: 0.01%.
# Buffer in columns 3 and 4 as negative control (no enzyme).
# Substrate solution: 2 uM final concentration of Z-FR-AMC (catalog number I-1160, Bachem) dispensed throughout the plate.
# Enzyme: 1.5 nM Cruzain final concentration in columns 1, 2, 5-48. Column 1 is neutral (100% activity). Column 2 contained titration of covalent inhibitor K11777, starting concentration 1 mM, then 1:2 dilution in duplicate).
# Three uL of enzyme or buffer were dispensed to 1536-well Greiner black solid bottom plates. Compounds and controls (23 nL) were transferred via Kalypsys PinTool. The plates were incubated for 15 min at room temperature, and then 1 uL of substrate solution was added to start the reaction. The plates were immediately transferred to and read 4 times every 30 seconds for 2 min on ViewLux High-throughput CCD imager (Perkin-Elmer) using 360 nm excitation and 450 nm emission fluorescence protocol. The fluorescence intensity difference between the third and the first time points (time lapse of 60 seconds) was used to compute reaction progress.
row,SMILES,Potency
1,Cc1ccc(C)c(OCCn2c(CCNC(=O)C3CCCCC3)nc3ccccc32)c1,1.62 µM (active)
2,O=C(NCCc1nc2ccccc2n1CCO)C1CCCCC1,6.46 µM (active)
3,CC(C)(C)OC(=O)NCC(=O)NNC(=O)c1nc2ccccc2[nH]1,inactive
4,O=C(Cc1nnc(-c2nc3ccccc3[nH]2)o1)Nc1cc(C(F)(F)F)ccc1Cl,inactive
5,O=C(COc1ccccc1Br)NCCc1nc2ccccc2[nH]1,3.63 µM (active)
6,O=C(NCc1nnc(-c2nc3ccccc3[nH]2)o1)C1CCCCC1,inactive
7,O=C(COc1ccc(F)cc1)NCCc1nc2ccccc2[nH]1,4.08 µM (active)
8,Cc1ccc(C)c(OCCn2c(CCNC(=O)COc3ccc(F)cc3)nc3ccccc32)c1,9.13 µM (active)
9,CC(C)(C)OC(=O)Cc1nnc(-c2nc3ccccc3[nH]2)o1,inactive
10,CC(C)(C)OC(=O)NCc1nnc(-c2nc3ccccc3[nH]2)o1,inactive
11,O=C(NNC(=O)c1nc2ccccc2[nH]1)OCc1ccccc1,inactive
